Common to all, as to experiment: NCI-60 one-dose screen, 48 h (100 = growth as untreated, 0 = no growth, -100 = all killed)
Common to all, as to settings: 10 µM unless noted

Assay [1] deals with SR leukemia.
Assay [2] concerns RPMI-8226 leukemia.
Assay [3] relates to OVCAR-8 ovarian.
Assay [4] deals with OVCAR-5 ovarian.
The test system of assay [5] is OVCAR-4 ovarian.
Assay [6] concerns SK-OV-3 ovarian.
In assay [7] the test system is IGROV1 ovarian.
The subject of assay [8] is OVCAR-3 ovarian.
Assay [9] deals with HS 578T breast.
Assay [10] concerns NCI/ADR-RES ovarian.
In assay [11] the test system is T-47D breast.
In assay [12] the test system is BT-549 breast.
The subject of assay [13] is MDA-MB-435 melanoma.
Assay [14] concerns SW-620 colon.
The test system of assay [15] is MCF7 breast.
The test system of assay [16] is HCT-116 colon.
Assay [17] deals with HCC-2998 colon.
Assay [18] deals with KM12 colon.
Assay [19] has as its system MDA-MB-468 breast.

“And” between values parts separate entries of the source, which are not always exact repeats. Identical values can stand only once. The panel holds about 83,000 compounds, 20% with a hit somewhere; the sample as a whole holds those more often.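 How to read the values: 0–100, growth inhibition (40 = 60% inhibited); 0, no net growth; -100 to 0, cell death (-40 = 40% of starting cells died; -100 = all dead).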 Unmarked numbers belong to inactive results. The source made the active and inactive calls. The calls were made as follows: active = growth percent below 10; inactive = the rest.

Regarding `Cc1ccc2nc(NC(=O)Nc3cccc(Cl)c3)sc2c1`, the growth was 89.9% in assay [1]; 96.7% in assay [2]; 107% in assay [3]; 118% in assay [4]; 99.5% in assay [5]; 102% in [6]. Besides, the growth was 98.4% in [7]; 123% in assay [8]; 116% in assay [9]; 93.9% in assay [10]; 98.5% in assay [11]; 121% in assay [12]. The growth in assay [13] was 105%; in assay [14] it was 106%; in assay [15], 66.8%; in assay [16], 94.7%; in assay [17], 122%; in [18], 98.6%. For the same compound, the growth in assay [19] was 93.8%.
Consider `COc1ccc(N=Nc2c(N)nn3c(-c4ccc(OC)c(OC)c4)ccnc23)cc1`, for which the growth in [1] is 77.7%; in assay [2], 65.6%; in assay [3], 78.8%; in assay [4], 87.1%; in [5], 95.5%; in [6], 56.4%. Also, the growth is 95.4% in assay [7]; 109% in [8]; 98.4% in assay [9]; 79.2% in assay [10]; 62% in assay [11]; 65.6% in assay [12]. Moreover, the growth in [13] is 81.9%; in assay [14], 95.2%; in assay [15], 84.9%; in [16], 72.5%; in [17], -35.9% (active); in [18] it was 97.9%. In addition, in assay [19], the growth was 80.2%.
Turning to `CC(C)(C)C(=O)c1c2c(c3ccc4c5ccccc5ccc4n13)C(=O)c1ccccc1C2=O`, the growth in [1] was 85.5%; in assay [2], 96.6%; in assay [3], 96.3%; in assay [4] it was 116%; in [5], 71.2%; in assay [6], 118%. Besides, the growth in assay [7] is 95.7%; in [8], 94.4%; in assay [9], 100%; in [10], 95.5%; in [11] it was 95.6%; in assay [12], 101%. Moreover, the growth in assay [13] is 103%; in assay [14], 102%; in [15] it was 75%; in assay [16], 90.7%; in assay [17], 112%; in assay [18] it was 94.4%. Also, the growth in assay [19] was 98.7%.
For `Cn1cc(Nc2ncnc(-c3ccc(N4CCCC4)c(C#N)c3)n2)cn1`, the growth in assay [1] is 28.7%; in assay [2], 83.9%; in assay [3], 84.4%; in [4] it was 85.4%; in [5] it was 78.9%; in [6], 76.4%. The growth in assay [7] is 51.7%; in [8], 81.6%; in assay [9] it was 41.3%; in assay [10], 67.3%; in assay [11], 84.9%; in assay [12], 76.1%. Further, the growth in assay [13] is 8.16% (active); in [14], 57.6%; in [15], 66.5%; in assay [16], 51.2%; in assay [17] it was 68.6%; in assay [19] it was 16.7%.
Consider `CC(C)C[C@H](NC(=O)CNC(=O)C[C@H]1O[C@@H]2OC3(C)CC[C@H]4[C@H](C)CC[C@@H]([C@H]1C)[C@@]24O3)B(O)O`, for which the growth in [1] is 9.06% (active); in assay [2] it was -11% (active); in assay [3], 4.17% (active); in assay [4] it was -32.6% (active); in assay [5], 18.9%; in assay [6], 25.7%. Also, the growth in assay [7] was 10.7%; in assay [8], -33.1% (active); in [9], -5.03% (active); in assay [10], 92.6%; in assay [11], -30.8% (active); in [12] it was -87% (active). Moreover, the growth in assay [13] was -71.1% (active); in [14], -0.307% (active); in assay [15], 20.3%; in [16] it was -67.2% (active); in assay [17] it was -94.5% (active); in assay [18], -24.4% (active). Besides, the growth in assay [19] is -58.4% (active).
On to `O=C1N/C(=N\c2nccs2)S/C1=C\c1ccc([N+](=O)[O-])cc1`, for which the growth in [1] is 25.5%; in assay [2], 6.29% (active); in assay [3] it was 14.3%; in assay [4] it was 32.8%; in assay [5], 12.4%; in assay [6] it was 52.7%. In addition, the growth was 23.6% in assay [7]; 12.7% in assay [8]; 20.8% in assay [9]; 8.78% (active) in assay [10]; 15.2% in [11]; 35.5% in assay [12]. Also, the growth is 22.2% in [13]; 20.9% in assay [14]; 9.68% (active) in assay [15]; -1.76% (active) in [16]; 22.7% in [17]; 14.2% in assay [18]. Besides, the growth in [19] was -14.6% (active).
`O=C(N=Nc1c(O)[nH]c2ccc(Br)cc12)c1ccc2nc(-c3ccc(Cl)cc3)[nH]c2c1`: the growth in assay [1] was 15.1%; in assay [2] it was 58.6%; in assay [3], -25.9% (active); in assay [4], 10.6%; in [5], -28% (active); in assay [6] it was 24.3%. In addition, the growth in assay [7] is -49.4% (active); in assay [8] it was -4.77% (active); in [9] it was -1.71% (active); in assay [10], 92.4%; in assay [11] it was -30.7% (active); in assay [12] it was 7.28% (active). For the same compound, the growth in assay [13] is -62.4% (active); in assay [14] it was -37.2% (active); in assay [15], -22.9% (active); in assay [16], 8.39% (active); in [17], -66.8% (active); in assay [19], -87.7% (active).
Take `O=C(N/N=C/c1c[nH]c2ccccc12)Nc1ccc(F)c(Cl)c1`: the growth in assay [1] was 19.3%; in [2] it was 27.5%; in assay [3], 50.2%; in [4] it was 60.1%; in assay [5], 52.8%; in assay [6] it was 38.6%. For the same compound, the growth in assay [7] was 42.7%; in assay [8], 18.9%; in assay [9], 58.8%; in assay [10], 9.47% (active); in assay [11], 34%; in assay [12], 18.5%. Besides, the growth in assay [13] was 0.865% (active); in assay [14], 41.3%; in assay [15], 9.25% (active); in assay [16], 25.5%; in assay [17], 3.69% (active); in assay [19], -1.93% (active).
Regarding `COc1cc(CNC(=O)C[C@H](C)CCC=C(C)C)ccc1OCc1cn(-c2cccc(C(F)(F)F)c2)nn1`, the growth was 41.5% in assay [1]; 89.8% in assay [2]; 28.1% in assay [3]; 97.5% in assay [4]; 45.1% in [5]; 89% in assay [6]. The growth was 102% in assay [7]; 103% in [8]; 94.3% in assay [9]; 44% in assay [10]; 32.4% in [11]; 92.3% in assay [12]. Further, the growth in [13] is 74.9%; in [14], 38.7%; in assay [15], 56.8%; in assay [16], 12.5%; in assay [17], 111%; in assay [19] it was 64.9%.
`O=c1c(-c2nc(-c3ccccc3)c(-c3ccccc3)[nH]2)coc2ccc(F)cc12`: the growth was 63.5% in [1]; 32.1% in assay [2]; 82.6% in [3]; 96.1% in assay [4]; 47.3% in [5]; 68.2% in assay [6]. For the same compound, the growth in assay [7] was 62.8%; in [8], 33.3%; in assay [9], 71.6%; in assay [10], 51.4%; in assay [11], 22.1%; in [12], 70.8%. For the same compound, the growth in assay [13] is 65.4%; in [14], 51%; in assay [15], 25.9%; in assay [16], 39.4%; in assay [17], 77.2%; in [19], 16%.
With `O=C(CSc1nc2ccccc2c(=O)[nH]1)Nc1ccccc1C(=O)O`, the growth in [1] was 95.2%; in [2], 102%; in [3], 109%; in assay [4], 105%; in [5], 109%; in [6], 90.7%. For the same compound, the growth in assay [7] was 109%; in assay [8] it was 106%; in assay [9], 79.3%; in assay [10] it was 103%; in [11], 93.9%; in [12] it was 103%. In addition, the growth in [13] is 104%; in assay [14] it was 130%; in [15], 84.5%; in assay [16], 107%; in assay [17] it was 125%; in [19], 92.5%.
As for `CC(=O)Nc1cccc(-n2c(COc3ccc(I)cc3)nc3ccccc32)c1`, the growth in [1] was 56.2% and 104%; in assay [2], 75.8% and 110%; in assay [3], 97.1% and 117%; in [4], 103% and 113%; in [5], 74.9% and 109%; in assay [6], 96.8% and 111%. The growth in assay [7] is 86.1% and 113%; in assay [8], 88.8% and 87.7%; in [9], 62.4% and 115%; in assay [10], 76.6% and 111%; in assay [11], 54.6% and 107%; in assay [12], 96.9% and 110%. The growth in assay [13] is 97.7% and 108%; in [14], 96.6% and 108%; in assay [15], 74.7% and 103%; in assay [16] it was 80.4% and 104%; in assay [17] it was 118% and 119%; in [19], 78.7% and 111%.
Regarding `COc1ccc(N=Nc2c(N)nn3c(N)c(C#N)c(-c4ccc(C)cc4)nc23)cc1`, the growth in assay [1] was 44.6%; in assay [2], 3.4% (active); in [3], 66.3%; in assay [4], 99.9%; in [5], 53.2%; in assay [6], 90.2%. Besides, the growth in [7] is 33.5%; in assay [8], 15.2%; in [9], 27.7%; in [10], 62.2%; in assay [11], 7.1% (active); in [12] it was 56.2%. The growth was 56.6% in assay [13]; 67.2% in assay [14]; 12.5% in assay [15]; 45.4% in assay [16]; 73% in assay [17]; 32.4% in [19].
Turning to `COc1cc(C=O)ccc1OC(=O)c1cc(-c2ccc(C)cc2)n(-c2ccc(S(C)(=O)=O)cc2)n1`, the growth in [1] was 121%; in [2], 94.7%; in [3] it was 105%; in [4] it was 109%; in assay [5], 105%; in assay [6] it was 107%. Further, the growth was 111% in [7]; 119% in [8]; 116% in assay [9]; 107% in assay [10]; 105% in assay [11]; 126% in [12]. In addition, the growth was 104% in assay [13]; 124% in assay [14]; 88.4% in assay [15]; 98.7% in assay [16]; 118% in [17]; 124% in assay [19].
In the case of `CN1C(=O)C2(C(C#N)=C(c3ccc(Cl)cc3)Nc3c2c(-c2ccccc2)nn3-c2ccccc2)c2ccccc21` (stereo not given), the growth was 29.6% in assay [1]; 60.3% in assay [2]; 98.5% in assay [3]; 96% in [4]; 96.1% in assay [5]; 99.2% in [6]. For the same compound, the growth in [7] is 98%; in assay [8], 112%; in assay [9], 65.3%; in [10], 78.8%; in assay [11], 84.6%; in [12] it was 93.8%. Besides, the growth in assay [13] was 97.1%; in assay [14], 106%; in [15], 73.8%; in assay [16], 73.8%; in assay [17], 87%; in assay [19], 95.4%.
